Among the data in PubChem BioAssay (NCI) are growth values, retold here.

Test systems include T-47D breast; BT-549 breast; MDA-MB-435 melanoma; SW-620 colon; MCF7 breast; HCT-116 colon; HCC-2998 colon; KM12 colon.
Common to all, as to test: NCI-60 one-dose screen, 48 h (100 = growth as untreated, 0 = no growth, -100 = all killed)
Holding throughout (details): 10 µM unless noted

Each structure is given as a SMILES string. The panel holds about 83,000 compounds, 20% with a hit somewhere; the sample as a whole holds those more often.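 Plates (96-well) were seeded with cells, treated with compound at one concentration, and incubated for 48 hours before percent growth was determined.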 A number with no mark means an inactive call. Calls of active or inactive are those of the source. Rule for the calls: active = growth percent below 10; inactive = the rest.

Consider `Cc1ccccc1C[P+](c1ccccc1)(c1ccccc1)c1ccccc1`, for which the growth with T-47D breast is 26%; in the test with BT-549 breast it was 29.6%; in the test with MDA-MB-435 melanoma it was 14.6%; in the test on SW-620 colon, 22.8%; with MCF7 breast, 10.8%; in the test with HCT-116 colon it was 15.7%. In addition, the results for the growth in the test with HCC-2998 colon and with KM12 colon were 12.2% and 14.5%, respectively.
With `Cn1c2ccccc2c2ssc(=S)c21`, the growth with T-47D breast was 87.3%; with BT-549 breast, 110%; in the test with MDA-MB-435 melanoma, 91.7%; in the test with SW-620 colon it was 105%; with MCF7 breast it was 92.9%; in the test with HCT-116 colon, 101%. Moreover, the growth with HCC-2998 colon was 101%; with KM12 colon, 99.7%.
With `Nn1c(CN2CCN(c3cc4c(cc3F)c(=O)c(C(=O)O)cn4C3CC3)CC2)n[nH]c1=S`, the growth in the test with T-47D breast was 98.3%; with BT-549 breast, 112%; with MDA-MB-435 melanoma it was 97.9%; with SW-620 colon, 105%; with MCF7 breast, 93.4%; in the test on HCT-116 colon it was 102%. Moreover, the growth is 92.7% with HCC-2998 colon and 103% with KM12 colon.
Consider `S=C=NP1(N=C=S)=NP(N=C=S)(N=C=S)=NP(N=C=S)(N=C=S)=NP(N=C=S)(N=C=S)=N1` (stereo not given), for which the growth in the test on T-47D breast was 82.3%; in the test on BT-549 breast, 80.4%; in the test on MDA-MB-435 melanoma, 104%; in the test with SW-620 colon, 108%; in the test with MCF7 breast it was 91%; with HCT-116 colon, 98.8%. Besides, the growth in the test with HCC-2998 colon and in the test on KM12 colon was 102% throughout.
As to `COc1cc(-c2nc3ccccc3s2)ccc1OCc1nc2n(n1)S(=O)(=O)c1ccccc1N2c1ccccc1`, the growth in the test with T-47D breast was 101%; in the test with BT-549 breast it was 104%; with MDA-MB-435 melanoma it was 107%; with SW-620 colon it was 102%; in the test with MCF7 breast it was 105%; in the test on HCT-116 colon, 99.5%. For the same compound, the figures for the growth in the test on HCC-2998 colon and with KM12 colon were 129% and 101%, respectively.
Consider `CCCC(=O)Oc1ccc(/C(=C(\C)c2ccc(OC)cc2)c2ccc(OCCN3CCCCC3)cc2)cc1`, for which the growth was 32.7% in the test on T-47D breast; 82.2% in the test on BT-549 breast; 84.2% in the test with MDA-MB-435 melanoma; 87.5% in the test on SW-620 colon; 28.3% with MCF7 breast; 55.7% in the test with HCT-116 colon. The growth in the test on HCC-2998 colon was 91%; with KM12 colon it was 75.6%.
With `O=C(CSc1nnc(-c2ccc(Cl)cc2)o1)Nc1ccc(C(=O)/C=C/c2ccccc2)cc1`, the growth was 107% in the test with T-47D breast; 99.8% in the test on BT-549 breast; 91.4% in the test on MDA-MB-435 melanoma; 101% with SW-620 colon; 53.1% in the test with MCF7 breast; 65.7% in the test with HCT-116 colon. Also, the growth was 106% in the test with HCC-2998 colon and 100% in the test with KM12 colon.
As to `O=C(CSc1nnc(-c2ccccc2)o1)Nc1ccc(C(=O)/C=C/c2ccccc2)cc1`, the growth was 79.4% with T-47D breast; 74.5% in the test on BT-549 breast; 55.5% in the test on MDA-MB-435 melanoma; 39.4% with SW-620 colon; 7.77% (active) in the test with MCF7 breast; -2.15% (active) in the test with HCT-116 colon. Also, the growth was 46.5% with HCC-2998 colon and 30.2% in the test on KM12 colon.
In the case of `Nc1nc(Cl)cc(NCCCCNc2cc(Cl)nc(N)n2)n1`, the growth in the test on T-47D breast is 108%; with BT-549 breast it was 99.9%; in the test on MDA-MB-435 melanoma it was 124%; in the test on SW-620 colon, 112%; with MCF7 breast, 109%; in the test on HCT-116 colon, 102%. Further, the growth is 103% in the test on HCC-2998 colon and 113% with KM12 colon.
Take `COc1ccc(/C=C/C(=O)c2ccc(NC(=O)CSc3nnc(-c4cc(OC)c(OC)c(OC)c4)o3)cc2)cc1`: the growth in the test on T-47D breast is -44.5% (active); with BT-549 breast, -3.02% (active); in the test on MDA-MB-435 melanoma it was -39.2% (active); in the test with SW-620 colon, -61.5% (active); in the test on MCF7 breast, -30.8% (active); in the test with HCT-116 colon it was -76.4% (active). The growth was -72% (active) with HCC-2998 colon and -91.8% (active) with KM12 colon.
Consider `Cc1cc(N2CCOCC2)nc(N(CCNc2ccnc3cc(Cl)ccc23)Cc2ccco2)n1`, for which the growth is -6.08% (active) in the test on T-47D breast; 30.2% with BT-549 breast; 26.6% with MDA-MB-435 melanoma; 50.5% with SW-620 colon; 40.6% in the test on MCF7 breast; 14.5% in the test on HCT-116 colon. In addition, the results for the growth in the test on HCC-2998 colon and in the test on KM12 colon were 62.9% and 44.8%, respectively.
In the case of `CN(C)c1ccc(/C=c2\s/c(=C\C(=O)C(C)(C)C)[nH]c2=O)cc1`, the growth in the test on T-47D breast was 81.4%; in the test with BT-549 breast, 97.3%; with MDA-MB-435 melanoma, 89.3%; in the test with SW-620 colon it was 101%; in the test with MCF7 breast it was 86.7%; in the test with HCT-116 colon, 91.2%. Also, the growth is 107% in the test on HCC-2998 colon and 81.9% with KM12 colon.
As to `COc1ccc(-c2nnc(SCC(=O)Nc3ccc(C(=O)/C=C/c4ccccc4)cc3)o2)cc1OC`, the growth was 98.7% with T-47D breast; 98.3% with BT-549 breast; 92.7% in the test with MDA-MB-435 melanoma; 103% in the test with SW-620 colon; 56% in the test on MCF7 breast; 51.8% in the test on HCT-116 colon. For the same compound, the growth in the test with HCC-2998 colon was 116%; with KM12 colon it was 99.6%.
As for `Fc1cccc(F)c1C#Cc1ccc2cccnc2c1`, the growth with T-47D breast was 22.3%; with BT-549 breast, 95.6%; with MDA-MB-435 melanoma it was 107%; in the test on SW-620 colon it was 90.5%; in the test on MCF7 breast, 14.8%; in the test on HCT-116 colon it was 74.6%. Also, the growth in the test on HCC-2998 colon was 68.6%; with KM12 colon it was 79.1%.
As to `O=C(Nc1ccc(F)cc1)Nc1ccc(Br)c(C(F)(F)F)c1`, the growth was -4.72% (active) with T-47D breast; 15.5% in the test with BT-549 breast; 6.46% (active) in the test on MDA-MB-435 melanoma; 19.8% in the test with SW-620 colon; 1.94% (active) in the test on MCF7 breast; 4.58% (active) in the test with HCT-116 colon. In addition, the values for the growth in the test on HCC-2998 colon and with KM12 colon were 11.8% and 13.8%, respectively.
